This is an account of results in PubChem BioAssay AID2402 (Southern Research Specialized Biocontainment Screening …, 2010).

Results with a measured potency or affinity are listed apart. Active and inactive are the calls of the source.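 How the source made its calls: active means viability below 70% at one or more tested doses; inactive means viability above 70% at every dose tested.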

The assay can be described thus: Vero cell viability after compound exposure – synthesized analogs, set II, cytotoxicity control for West Nile virus antiviral project, SAR follow-up (AID 2402). Particulars: Vero E6 viability, CellTiter-Glo, 72 h; series mostly up to 100 µM; viability: at the top concentration.
A word on the viability: it is a read-out of living cells in per cent, often relative to untreated cells. Turning to `Cc1cccc2c(=O)n3c(nc12)CCC3`, the “viability” value was 82.8% (inactive).

Take `Cc1cc(OC(=O)c2c(F)cccc2F)n(Cc2ccccc2)n1`: the “viability” value is 94% [at 200 µM] (inactive).

`O=c1c2c(F)cccc2nc2n1CCC2`: the “viability” value is 102% (inactive).

With `CC(=O)Nc1ccc2nc3n(c(=O)c2c1)CCC3`, the “viability” value is 86.2% (inactive).

As to `OC1c2cc(I)ccc2N=C2CCCN21` (stereo not given), the “viability” value was 106% [at 200 µM] (inactive).

Regarding `O=C(CSc1nc2ccccc2c(=O)n1-c1ccccc1)Nc1ccc2c(c1)CCC2`, the “viability” value is 78.5% (inactive).

For `CC1(O)c2cc(Br)ccc2N=C2CCCN21` (stereo not given), the “viability” value is 73.1% (inactive).

For `COc1ccccc1NC(=O)CSc1nc2ccccc2c(=O)n1-c1ccc(F)cc1`, the “viability” value was 101% (inactive).

Consider `O=c1c2cccc(Cl)c2nc2n1CCC2`, for which the “viability” value was 81.5% (inactive).

For the molecule `O=[N+]([O-])c1ccc2c(c1)C(O)N1CCCC1=N2` (stereo not given), the “viability” value is 77.9% (inactive).

As for `O=C(CSc1nc2ccccc2c(=O)n1-c1ccc(F)cc1)Nc1ccc2c(c1)OCCO2`, the “viability” value was 80.1% (inactive).

Consider `Cc1cccc2nc3n(c(=O)c12)CCC3`, for which the “viability” value was 87.6% (inactive).

Turning to `Nc1ccc2nc3n(c(=O)c2c1)CCC3`, the “viability” value is 88.1% (inactive).

In the case of `Cc1ccc2nc3n(c(=O)c2c1)CCC3`, the “viability” value is 76.8% (inactive).

As to `COc1ccc(NC(=O)CSc2nc3ccccc3c(=O)n2-c2ccc(F)cc2)cc1`, the “viability” value is 82% (inactive).
